Laboratory results reported in PubChem BioAssay AID2284353 (EPA ToxCast).
Results filed as inconclusive are left out. Calls of active or inactive are those of the source. Rule for the calls: active = hit-call score of the fitted dose curve at least 0.9, where 1 is the maximum; inconclusive = response in the unintended direction; inactive = score below 0.9.

System: Japanese medaka Peroxisome Proliferator-activated Receptor gamma (PPARg), gene 100304459
Experiment: ATG_jmPPARg_EcoTox2: Attagene TRANS-FACTORIAL EcoTox-2 HepG2 Assay for Japanese medaka Peroxisome Proliferator-activated Receptor gamma (PPARg)
Experimental: ATG_EcoTox2 is a cell-based, multiplexed assay created by modifying the existing Attagene TRANS-FACTORIAL system to include a panel of nuclear receptors from some or all the following species: human (Homo sapiens), african clawed frog (Xenopus laevis), rainbow trout (Oncorhynchus mykiss), japanese medaka (Oryzias latipes), and zebrafish (Danio rerio). The ECOTOX2-FACTORIAL format uses HepG2, a human liver cell line, with measurements taken at 24 hours after chemical dosing in a 24-well plate. ATG_jmPPARg_EcoTox2 is one of 29 assay components calculated in the ATG_EcoTox2 assay. It is designed to make measurements of mRNA induction, a form of inducible reporter, as detected with fluorescence intensity signals by Reverse transcription polymerase chain reaction (RT-PCR) and Capillary electrophoresis technology.The assay endpoint ATG_jmPPARg_EcoTox2 was analyzed in the positive analysis fitting direction relative to DMSO as the negative control and baseline of activity. Using a type of inducible reporter, measures of mRNA for gain-of-signal activity can be used to understand the reporter gene at the transcription factor-level as they relate to the gene PPARg. Furthermore, this assay endpoint can be referred to as a primary readout, because this assay has produced multiple assay endpoints where this one serves a reporter gene function. To generalize the intended target to other relatable targets, this assay endpoint is annotated to the nuclear receptor intended target family, where the subfamily is non-steroidal.
Human liver HepG2 cells are transiently transfected with multiple reporter transcription units (MRTUs) in 6-well plates using FuGene 6 reagent (Roche; 3 ml FuGene/1 mg DNA). The MRTU constructs are regulated by a cis-regulating element (promoter). Each RTU expresses a GAL4-UAS that regulates the transcription of a nearby target reporter gene sequence. A major difference between the CIS and TRANS system is that in CIS activities of endogenous TFs are measured, whereas the TRANS assay evaluates changes in activities of exogenous, chimeric NR-Gal4 proteins. […] At the end of 24 hour incubation, total RNA was isolated using TriZol reagent (Invitrogen). The isolated RNA is then reverse-transcribed using oligo(dT) primer and Mo-MLV reverse transcriptase (Invitrogen) with DNAse I (Ambion) treatment for 30 min. The one-tenth of the produced cDNA was amplified by PCR using Taq DNA polymerase (Invitrogen) and two reporter sequence-specific primers. The PCR products were fluorescently labeled by primer extension with 6-arboxyfluorescein (6-FAM) 5'-labeled reporter sequence-specific primer (2 min at 95 C, 20 s at 68 C and 10 min at 72 C) and these products were digested with 5U of HpaI (New England Biolabs) for 2h at 37 C. The fragments were purified using Qiaquick PCR columns (Qiagen), analyzed on an ABI 3130xL genetic analyzer (Applied Biosystems) with peak positions identified by using a set of X-rhodamine (ROX)-labeled MapMarker1000 molecular weight standards (BioVentures). The raw capillary electrophoresis data was processed using Attagraph software (Attagene).

Q: How did the AC50 turn out when `O=C(O)C(F)(F)C(F)(F)C(F)(F)C(F)(F)C(F)(F)C(F)(F)C(F)(F)F` was run?
A: The AC50 was 75 µM (active).

Q: With `[Cl][Sn]([c]1ccccc1)([c]1ccccc1)[c]1ccccc1` as the compound, how does the AC50 read?
A: Its AC50 is 0.382 µM (active).

Q: For `O=S(=O)(O)C(F)(F)C(F)(F)C(F)(F)C(F)(F)C(F)(F)C(F)(F)F`, which AC50 is on record?
A: Its AC50 is 76.1 µM (active).

Q: `O=P(Oc1ccccc1)(Oc1ccccc1)Oc1ccccc1` was tested. Which AC50 did it give?
A: The AC50 was 30.6 µM (active).

Q: Which AC50 does the source give for `CCCCOCN(C(=O)CCl)c1c(CC)cccc1CC` here?
A: Its AC50 is 4.6 µM (active).
